EBV LMP1 NFkB: inhibitors of Epstein-Barr LMP1-induced NF-kappaB reporter; inhibition, % at 12.5 µM; actives 0.69% (n = 350,000); AID 504558; LMP1-induced NF-kappaB luciferase reporter cells, luminescence; in the data active means inhibition above about 41%;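 further: 0% = neutral control wells and 100% = reference inhibitor control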
HSP90 inh: blocks HSP90-mediated luciferase refolding in reticulocyte lysate. Rabbit reticulocyte lysate, luciferase refolding luminescence, 3 h. inhibition, % at 5.6 µM. AID 1789. actives 0.91% (n = 290,000);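 active means inhibition above the screen-wide mean plus 3 SD, computed separately per campaign, cut at about 16% in these data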;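 further: 0% = DMSO wells and 100% = 60 µM geldanamycin wells; inhibitors lower the luminescence because luciferase stays unfolded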
TWEAK Fn14 block: blocks TWEAK-Fn14 interaction in a reporter cell assay; AID 1159606; inhibition, % at 10 µM; actives 2% (n = 360,000); TWEAK-stimulated Fn14 reporter cells, luciferase luminescence, 8 h; in the data active means inhibition above about 50%
LGR2 inh: blocks bursicon-induced cAMP signaling via Drosophila LGR2; HEK293 LGR2, CRE-luciferase, bursicon-stimulated, 4 h; inhibition, % at 9.99 µM; actives 0.35% (n = 380,000); AID 720647;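 active means drop in luminescence signal, shown as inhibition above about 50% in the replicate tests, limit read from the data, passing the limit was not always enough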;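 further: agonist challenge used bursicon conditioned medium at about half maximal strength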
TROY NFkB inh: inhibitors of TROY-dependent NF-kB signaling. Q293 LMP1-TROYcd NF-kB luciferase reporter, 4 h. inhibition, % at 10 µM. actives 0.98% (n = 360,000). AID 1347056;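 active means compounds whose plate-normalised and pattern-corrected inhibition of the luciferase reporter signal at the single screening dose is 50% or more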
aDG glyco act: increases alpha dystroglycan glycosylation | Pro5-aDG cells, alpha-DG glycosylation AlphaScreen (IIH6); 0% Pro5, 100% B10-LARGE cell signal | activation, % at 10 µM | actives 0.22% (n = 360,000) | AID 624168;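 active means activation of at least 8% versus controls, or a plate z-score of at least 8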;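 further: Pro5 are CHO cells carrying HIG-tagged alpha-DG that lacks glycosylation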
An asterisk follows results filed as active. A selection: hits, their analogues and other compounds. The true share with any hit is near 2.6%.

For COc1ccc(-n2ncc3c(N4CCN(c5cc(C)ccc5C)CC4)ncnc32)cc1 the results were EBV LMP1 NFkB 1, HSP90 inh -3, TWEAK Fn14 block -18, LGR2 inh 9, TROY NFkB inh -11 and aDG glyco act 0.
Screening C[C@@H]1CCCCO[C@H](CN(C)S(=O)(=O)c2ccc(Cl)cc2)[C@H](C)CN([C@H](C)CO)C(=O)c2cc(NC(=O)C3CCCCC3)ccc2O1 returned LGR2 inh 13.
Screening COc1ccc(NC(=O)Nc2cccnc2)cc1 returned EBV LMP1 NFkB -1, HSP90 inh -2, TWEAK Fn14 block -31, LGR2 inh -24, TROY NFkB inh -8 and aDG glyco act 0.
`Nc1ccccc1S(=O)(=O)NC1=NCCCCC1` gave EBV LMP1 NFkB 3, HSP90 inh -3, TWEAK Fn14 block 104*, LGR2 inh 11, TROY NFkB inh -15 and aDG glyco act 0.
`O=C(O)c1cc(O)ccc1NC(=O)C(c1ccccc1)c1ccccc1` gave EBV LMP1 NFkB 9, HSP90 inh -1, TWEAK Fn14 block 110*, LGR2 inh 4, TROY NFkB inh 61* and aDG glyco act 0.
CCc1ccc(S(=O)(=O)/N=C2\C=CC(=O)c3ccccc32)cc1 was read as HSP90 inh 1.
`C[C@H]1CN([C@@H](C)CO)C(=O)c2cc(NC(=O)CCCN(C)C)ccc2O[C@@H]1CN(C)S(=O)(=O)c1cccs1` gave LGR2 inh 1.
For NNc1nc2c(F)cccc2s1 the results were EBV LMP1 NFkB -24, HSP90 inh 6, TWEAK Fn14 block 62*, LGR2 inh -16, TROY NFkB inh 68* and aDG glyco act 0.
`C=CCNc1nc(Nc2ccc(-c3nc4ccccc4o3)cc2)nc(N2CCOCC2)n1` gave EBV LMP1 NFkB -6, HSP90 inh 2, TWEAK Fn14 block 53*, LGR2 inh -8, TROY NFkB inh 58* and aDG glyco act 0.
CN1C(=O)c2cc(NC(=O)C3CCC3)ccc2OC[C@H]2O[C@H](CC(=O)NCC3CCCCC3)CC[C@H]21 was read as LGR2 inh -2.
For CCOc1ccc(C=NNC(=O)c2ccc(-n3cnnn3)cc2)cc1 the results were EBV LMP1 NFkB 10, TWEAK Fn14 block 56*, LGR2 inh 28, TROY NFkB inh 13 and aDG glyco act 0.
Screening C=CCNC(=S)Nc1ccc2nsnc2c1 returned EBV LMP1 NFkB 1, HSP90 inh -1, TWEAK Fn14 block -13, LGR2 inh 5, TROY NFkB inh -45 and aDG glyco act 0.
COc1ccc(C(=O)OCC(=O)NCc2ccco2)cc1OC was read as EBV LMP1 NFkB 2, HSP90 inh 2, TWEAK Fn14 block -2, TROY NFkB inh 6 and aDG glyco act 0.
For Cc1ccccc1N=Nc1ccc(O)c2ncccc12 the results were EBV LMP1 NFkB 44*, HSP90 inh -1, TWEAK Fn14 block -57, TROY NFkB inh -11 and aDG glyco act -1.
Cc1ccc2[nH]cc(C(=O)CN3CCOCC3)c2c1 was read as EBV LMP1 NFkB 1, HSP90 inh 0, TWEAK Fn14 block 22, LGR2 inh 9, TROY NFkB inh -7 and aDG glyco act 0.
For O=C(O)c1cccc2cccc(-c3c4ccc(=O)c(O)c-4oc4c(O)c(O)ccc34)c12 the results were EBV LMP1 NFkB -2, TWEAK Fn14 block 82*, LGR2 inh 4, TROY NFkB inh -3 and aDG glyco act 0.
For CCc1nnc(NC(=O)C2CCN(C(=O)c3ccco3)CC2)s1 the results were EBV LMP1 NFkB 7, HSP90 inh 0, TWEAK Fn14 block 8, LGR2 inh -6, TROY NFkB inh -4 and aDG glyco act 0.
`CC(=O)c1c(N2CCOCC2)[nH]c(-c2ccccc2)nc1=S` gave EBV LMP1 NFkB -2, HSP90 inh -6, TWEAK Fn14 block 15, LGR2 inh -10, TROY NFkB inh 67* and aDG glyco act 0.
`Clc1ccccc1-c1nc2ccccc2c2nc3ccccc3n12` gave EBV LMP1 NFkB 1, HSP90 inh -2, TWEAK Fn14 block 30, LGR2 inh -10, TROY NFkB inh 57* and aDG glyco act 0.
`COc1ccc(/C=C\C(=O)NCc2ccc3c(c2)cc(C)n3C)cc1OC` gave EBV LMP1 NFkB 67*, HSP90 inh 8, TWEAK Fn14 block 21, LGR2 inh -4, TROY NFkB inh 0 and aDG glyco act 0.
For COc1ccc(OC)c(-c2c3cc(O)c(=O)cc-3oc3cc(O)c(O)cc23)c1 the results were EBV LMP1 NFkB 31, HSP90 inh 5, TWEAK Fn14 block 74*, TROY NFkB inh 11 and aDG glyco act 0.
For O=C(C=Cc1ccccc1)CC(c1ccccc1)N1CCOCC1 (stereo not drawn) the results were EBV LMP1 NFkB -49, TWEAK Fn14 block 92*, LGR2 inh 1, TROY NFkB inh -7 and aDG glyco act 0.
For Cc1oc2c(c1C(=O)c1ccccc1)C(=O)C(=O)c1ccccc1-2 the results were EBV LMP1 NFkB 94*, HSP90 inh 5, TWEAK Fn14 block -1, TROY NFkB inh 32 and aDG glyco act -1.
`CCC(=O)Oc1oc(-c2ccccc2)nc1C=Nc1ccc(C)cc1` gave EBV LMP1 NFkB 2, HSP90 inh -2, TWEAK Fn14 block 10, LGR2 inh -1, TROY NFkB inh 72* and aDG glyco act 0.
Screening O=C(NCc1cc(Br)cc(Br)c1OC(=O)c1ccccc1[N+](=O)[O-])c1ccccc1 returned EBV LMP1 NFkB 7, HSP90 inh 1, TWEAK Fn14 block 55*, LGR2 inh 28, TROY NFkB inh 34 and aDG glyco act 1.
Screening C[C@H](CO)N1C[C@H](C)[C@H](CN(C)C(=O)NC2CCCCC2)OCCCC[C@H](C)Oc2ccc(NC(=O)Nc3ccccc3)cc2C1=O returned LGR2 inh 41.
Screening C/C=C/c1ccc([C@H]2[C@@H](CO)N[C@@H]2CNC(=O)C2CC2)cc1 returned LGR2 inh -6.
C[C@H](CO)N1C[C@H](C)[C@H](CN(C)S(C)(=O)=O)OCCCC[C@H](C)Oc2ccc(NC(=O)NC3CCCCC3)cc2C1=O was read as LGR2 inh 8.
For CO[C@H]1CN(C)C(=O)c2cc(NC(C)=O)ccc2OC[C@@H](C)N(CCc2ccccc2)C[C@H]1C the results were LGR2 inh 13.
`CCOCCCNC(=O)CN1C(=O)/C(=C/c2ccccc2)Sc2ccccc21` gave EBV LMP1 NFkB 6, HSP90 inh 4, TWEAK Fn14 block 16, LGR2 inh 3, TROY NFkB inh 14 and aDG glyco act 0.
For O=C(CCc1nc(-c2ccccc2F)no1)Nc1ccc(Oc2ccccc2)cc1 the results were EBV LMP1 NFkB 7, HSP90 inh 3, TWEAK Fn14 block 52*, LGR2 inh 14, TROY NFkB inh 44 and aDG glyco act 3.

Source: PubChem (several laboratories)
